Consider 8 molecules from PubChem BioAssay (NCI).

This is part of a sample that, as a whole, favours compounds with a hit. Of some 79,000 tested, about 15% had one in any assay. Values without a mark were called inactive. Active and inactive are the calls of the source. No stated cut-off is given here; in the data, active means growth inhibition above about 70%; inactive means the rest.

This test is described as follows: NCI Yeast Anticancer Drug Screen. Data for the rad14 strain (AID 159).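 Further: 0% = growth of vehicle-treated control cultures.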 As to conditions: S. cerevisiae rad14 strain growth inhibition, stronger effect = higher value. Here is the method:
Growth inhibition of yeast strains with defined genetic alterations is measured as a screen for potential anti-cancer activity. Selected strains with alterations in DNA damage repair or cell cycle control were exposed to compounds and growth inhibition was measured relative to vehicle treated controls. The strain used in this assay is rad14

In the case of `CCCCN(CCC#N)c1ccc(/C=C/c2ccnc3ccccc23)cc1`, the growth inhibition (at 1.2 µM) was -8%; the growth inhibition (at 3.7 µM) was -10%; the growth inhibition (at 11.0 µM) was -5%; the growth inhibition (at 33.0 µM) is -1%; the growth inhibition (at 100.0 µM) is 56%.
For the molecule `S=C(NCc1ccccn1)N/N=C/c1ccccn1`, the growth inhibition is 98% (active) (at 1.2 µM); 99% (active) (at 3.7 µM); 99% (active) (at 11.0 µM); 99% (active) (at 33.0 µM); 99% (active) (at 100.0 µM).
In the case of `O=C(Oc1ccc([N+](=O)[O-])cc1)c1ccc([N+](=O)[O-])cc1`, the growth inhibition was 7% (at 1.2 µM); 5% (at 3.7 µM); 3% (at 11.0 µM); 19% (at 33.0 µM); 41% (at 100.0 µM).
On the same counts, the results for `O=C1c2cccc3cccc(c23)C(=O)N1CCNCCN1C(=O)c2cccc3cccc(c23)C1=O` are 0%, 1%, 0%, -1% and 4%.
For `Cc1ccc(S(=O)(=O)Nc2cccc3cccnc23)cc1`, in that order: -19%, -16%, 16%, 72% (active) and 56%.
On the same counts, the results for `CN(C)CCCn1c2c3ccccc3ccc2c2oc(=O)c3ccccc3c21` are -6%, 10%, 30%, 83% (active) and 98% (active).
For the molecule `COc1ccc2cc3c4cc5c(cc4cc[n+]3cc2c1OC)OCO5`, the growth inhibition (at 1.2 µM) was 18%; the growth inhibition (at 3.7 µM) is 46%; the growth inhibition (at 11.0 µM) is 78% (active); the growth inhibition (at 33.0 µM) is 96% (active); the growth inhibition (at 100.0 µM) was 98% (active).
Turning to `CCN(CC)CCNc1ccc2nc(C)n3c4ccc(O)cc4c(=O)c1c23`, the growth inhibition is -1% (at 1.2 µM); 2% (at 3.7 µM); 3% (at 11.0 µM); 8% (at 33.0 µM); 13% (at 100.0 µM).
